A selection: hits, their analogues and other compounds. The true share with any hit is near 6.9%.
HCV NS3h FP: blocks HCV NS3 helicase binding to DNA; NS3h Cy5-dT15 DNA binding, fluorescence polarization; inhibition, % at 100 µM; actives 1.6% (n = 16,000); AID 687043;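 active = inhibition above the average over every tested compound plus 3 SD, cut at about 40% in these data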
Cy5 interf NS3h: Cy5 fluorescence interference, HCV helicase counter-screen; AID 720488; actives 6% (n = 16,000); Cy5-dT15 DNA with NS3h; actives lie on both sides; signal over control mean, under 1 quenches; fluorescence interference ratio at 100 µM;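 active = compound fluorescence over control fluorescence at most 0.8, a quencher, or at least a set upper limit, an enhancer; inactive = ratio between 0.8 and the set upper limit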
* marks the source's active call; other numbers are inactive results.

Screening COC(=O)c1ccccc1NC(=O)CN(c1ccc(C)cc1)S(C)(=O)=O returned HCV NS3h FP 11 and Cy5 interf NS3h 0.99.
Screening O=C(Nc1cccc(Cl)c1)C1CC1(c1ccccc1)c1ccccc1 (stereo not given) returned HCV NS3h FP 12 and Cy5 interf NS3h 0.99.
Cn1ccnc1SCC(=O)c1ccc(Br)cc1 was read as HCV NS3h FP 12 and Cy5 interf NS3h 0.77*.
Cc1cc(OCC(=O)N2CCN(c3ccc([N+](=O)[O-])cc3)CC2)ccc1Cl was read as HCV NS3h FP 1 and Cy5 interf NS3h 0.98.
`O=C1CCC(=O)N1Cc1ccc(Cl)cc1` gave HCV NS3h FP -2 and Cy5 interf NS3h 1.1.
Screening O=C(c1cnn2c(-c3ccccc3)cc(-c3ccccc3)nc12)N1CCSCC1 returned HCV NS3h FP 4 and Cy5 interf NS3h 1.1.
Cc1ccc(CNC(=O)C(=O)NC(C)C)cc1 was read as HCV NS3h FP 12 and Cy5 interf NS3h 1.1.
CC1CCc2c(sc(NC(=O)COc3ccccc3C(C)(C)C)c2C(N)=O)C1 (stereo not given) was read as HCV NS3h FP 3 and Cy5 interf NS3h 1.
Screening O=C1C=CC(=O)N1c1ccc(Cc2ccc(N3C(=O)C=CC3=O)c(Cl)c2)cc1Cl returned HCV NS3h FP 14 and Cy5 interf NS3h 1.
`CCc1ccc(S(=O)(=O)Nc2cc(-c3c(O)ccc4ccccc34)c(O)c3ccccc23)cc1` gave HCV NS3h FP 9 and Cy5 interf NS3h 0.78*.
`COc1ccc(/C=C2/SC(=S)NC2=O)cc1OCc1ccc(Cl)cc1` gave HCV NS3h FP 8 and Cy5 interf NS3h 1.
`O=C(NCc1ccco1)C(=O)Nc1ccc2c(c1)OCO2` gave HCV NS3h FP 11 and Cy5 interf NS3h 0.99.
`COc1ccc(N2C(=O)c3ccc(C(=O)Nc4ccccc4I)cc3C2=O)cc1` gave HCV NS3h FP 8 and Cy5 interf NS3h 1.
Screening CCC(=O)Nc1ccc(NC(=O)c2ccc(Br)o2)cc1 returned HCV NS3h FP -3 and Cy5 interf NS3h 1.
For CN(C)c1ccc(NC(=O)c2ccc(Cl)cc2)cc1 the results were HCV NS3h FP 10 and Cy5 interf NS3h 0.9.
Screening CSc1nnc(-c2ccc(C)cc2)o1 returned HCV NS3h FP 12 and Cy5 interf NS3h 0.69*.
Screening COc1ccc(CN2CCN(S(C)(=O)=O)CC2)c(OC)c1 returned HCV NS3h FP 0 and Cy5 interf NS3h 0.69*.
For O=C(COc1cccc2ccccc12)NCC1CCCO1 (stereo not given) the results were HCV NS3h FP 10 and Cy5 interf NS3h 0.77*.
Screening COc1ccc(-c2cc(=O)n3[nH]c(-c4ccc(C)cc4)c(C)c3n2)cc1 returned HCV NS3h FP 2 and Cy5 interf NS3h 1.1.
`O=C(O)c1cccc(-c2ccc(/C=C3\SC(=O)N(c4ccc(Cl)cc4)C3=O)o2)c1` gave HCV NS3h FP 19 and Cy5 interf NS3h 0.76*.
Screening CC(C)(C)NC(=O)c1cc2nc(-c3ccccc3)cc(C(F)(F)F)n2n1 returned HCV NS3h FP 1 and Cy5 interf NS3h 0.57*.
Screening O=C1CCCC2=C1C(c1ccc3c(c1)OCO3)Nc1ccc3ccccc3c12 (stereo not given) returned HCV NS3h FP 21 and Cy5 interf NS3h 0.72*.
CCCCNC(=O)/C(=C/c1ccc(-c2cccc([N+](=O)[O-])c2)o1)NC(=O)c1ccc(OC)cc1 was read as HCV NS3h FP 12 and Cy5 interf NS3h 0.99.
Screening Cc1ccc(N2NC(=O)/C(=C/c3ccc(C)c([N+](=O)[O-])c3)C2=O)cc1Cl returned HCV NS3h FP 28 and Cy5 interf NS3h 0.93.
CC(=O)Nc1ccc(NC(=O)CCC(=O)O)cc1 was read as HCV NS3h FP -1 and Cy5 interf NS3h 0.63*.
`CCN(c1ccccc1C(=O)O)S(=O)(=O)/C=C/c1ccccc1` gave HCV NS3h FP -1 and Cy5 interf NS3h 1.1.
CC(C)CCNC(=O)C(=O)Nc1nccs1 was read as HCV NS3h FP 8 and Cy5 interf NS3h 1.1.
For O=C(NC(=S)Nc1ccc(S(=O)(=O)Nc2nccs2)cc1)c1sc2ccccc2c1Cl the results were HCV NS3h FP 26 and Cy5 interf NS3h 0.92.
COc1ccc(C2=C/C(=C/c3ccco3)C(=O)O2)cc1 was read as HCV NS3h FP 32 and Cy5 interf NS3h 1.
For Cc1cccc(N2C(=O)C(O)=C(C(=O)/C=C/c3ccccc3)C2c2ccc(N(C)C)cc2)c1 (stereo not given) the results were HCV NS3h FP 3 and Cy5 interf NS3h 0.95.
C#CCOc1c(Cl)cc(C2C(C(=O)OC)=C(C)NC3=C2C(=O)c2ccccc23)cc1Cl (stereo not given) was read as HCV NS3h FP -2 and Cy5 interf NS3h 1.
Screening Cc1cc([N+](=O)[O-])cc2c1NC(=O)C2=O returned HCV NS3h FP 5 and Cy5 interf NS3h 1.
For O=C1/C(=C/c2ccc(Br)o2)SC(=S)N1c1ccccc1 the results were HCV NS3h FP 17 and Cy5 interf NS3h 0.64*.
Screening O=C(Nc1ccccc1C(=O)Nc1ccccn1)c1ccccc1F returned HCV NS3h FP 9 and Cy5 interf NS3h 0.95.
For CCOc1ccc(NC(=O)c2cccc(Oc3ccccc3)c2)c([N+](=O)[O-])c1 the results were HCV NS3h FP 7 and Cy5 interf NS3h 1.1.
Screening CCOc1ccc(NC2=C(Cl)C(=O)N(c3cccc(Cl)c3)C2=O)cc1 returned HCV NS3h FP -13 and Cy5 interf NS3h 0.94.
For CCOc1ccc(C(=O)Nc2ccccc2C(=O)O)cc1 the results were HCV NS3h FP 3 and Cy5 interf NS3h 1.1.
CC(=O)Nc1nc(C)c(-c2csc(Nc3ncccn3)n2)s1 was read as HCV NS3h FP -17 and Cy5 interf NS3h 0.51*.
O=C1NC(=S)S/C1=C/c1ccc(-c2ccccc2)o1 was read as HCV NS3h FP 18 and Cy5 interf NS3h 1.1.
`CC(C)N(C(=O)c1ccc(C(=O)Nc2ccc(Nc3ccccc3)cc2)cc1)C(C)C` gave HCV NS3h FP 17 and Cy5 interf NS3h 0.7*.
Screening O=[N+]([O-])c1ccc(-c2cc(-c3ccc(I)cc3)n[nH]2)cc1 returned HCV NS3h FP 4 and Cy5 interf NS3h 1.2*.
O=P1(C(Nc2ccc(O)cc2)c2ccc(Br)cc2)OCCCO1 (stereo not given) was read as HCV NS3h FP -15 and Cy5 interf NS3h 0.95.
O=C(Nc1ccc(-c2nc3ccccc3o2)c(O)c1)c1ccc(-c2cccc(Cl)c2)o1 was read as HCV NS3h FP -38 and Cy5 interf NS3h 1.2.
`O=C(Nc1ccccc1)C(=O)Nc1ccc(F)cc1` gave HCV NS3h FP 8 and Cy5 interf NS3h 0.96.
COc1ccc(NC(=O)COc2ccc3ccccc3c2)c([N+](=O)[O-])c1 was read as HCV NS3h FP 2 and Cy5 interf NS3h 1.1.
CS(=O)(=O)N1CCN(Cc2ccccc2[N+](=O)[O-])CC1 was read as HCV NS3h FP 4 and Cy5 interf NS3h 0.72*.
Screening COc1cc(C(=O)NCc2ccco2)c([N+](=O)[O-])cc1OC returned HCV NS3h FP -18 and Cy5 interf NS3h 1.
O=S(=O)(Nc1ccc(O)cc1)c1ccc(Br)cc1 was read as HCV NS3h FP 1 and Cy5 interf NS3h 1.
Screening Cc1cc(-c2ccccc2)c2nncn2n1 returned HCV NS3h FP -12 and Cy5 interf NS3h 1.
`Cc1ccc(F)c(NC(=O)C2CC(=O)N(c3ccc(Cl)cc3)C2)c1` (stereo not given) gave HCV NS3h FP 19 and Cy5 interf NS3h 1.
`O=c1c2c(nc3cc(-c4cccc(F)c4)[nH]n13)CCCC2` gave HCV NS3h FP 10 and Cy5 interf NS3h 1.1.
